In the OligoGym collection:

molecular target: CRYGS; test: pooled miR-30 sensor sort-seq; sequence = guide strand; conditions: shRNA
Also: reference of the scale not given here.

| Sequence | sensor-assay potency score (higher = more potent) |
| --- | --- |
| TTCATAGAAAGTAATCTTGGTT | -0.0295 |
| AAGATCTGAATCTTATACTGGC | 0.642 |
| TTTTTGTCTTCATAGAAAGTAA | -0.778 |
| TTACAGGAGTGGATCTCTCGCA | 0.0996 |
| TCGCAATCACAGTCATAGCGAC | -1.06 |
| TATGTGTGGAAATCTGCACAGT | -0.978 |
| TTAATGGAGTTGCAGCGACTTA | -1.8 |
| TACAGGAGTGGATCTCTCGCAT | -0.237 |
| TCGCATGTGAAATTGCTCCATG | -0.662 |
| TTGAAAATTTTTGTCTTCATAG | -1.17 |
| TGGAGTTGCAGCGACTTAGGTA | -0.835 |
| TGATGGAAGGGCAATCTTCGGT | -1.06 |
| TAATGGAGTTGCAGCGACTTAG | -1.4 |
| TTTGTCTTCATAGAAAGTAATC | -1.62 |
| TTCGGTGGTTTCATACATCTGA | 0.37 |
| AAAGATCTGAATCTTATACTGG | 0.0834 |

molecular target: CSE1L; test: as above; conditions: shRNA

| Sequence | sensor-assay potency score (higher = more potent) |
| --- | --- |
| TATATTGGTCAACTGATTCAGG | -0.381 |
| TTCATCTTCAACAATTCTCCAG | -0.255 |
| TTGACTTAAATTCATGACGGTA | -0.629 |
| TTAGCTTTGCAAGTTATTCTTA | 0.362 |
| TAAGATTTCAGTAAACACCAAA | -0.574 |
| TTGACCTACAGGATCATGCTCT | 0.379 |
| TTTTAAATAATGAATGTGCTGT | 0.306 |
| TAGCAGAATCTCAACAAACGGT | -0.43 |
| TAACAGCTAATAGCTTCTGTGT | -1.13 |
| TCATCTTCAACAATTCTCCAGT | -0.0113 |
| TAAGTATGAACAACAATACTTT | -0.402 |
| TTAATCAAGAGAGGAATCGAGA | -0.818 |
| TACATTTCCAGATACCTTCTGA | -0.0308 |
| TTGAATTGCATTACTTACCAAC | -0.851 |
| TTGTGTAATTCCATGCTTCTGT | -0.12 |
| TTCTGTGGAAAATCTTCTCTGC | 0.43 |
| TAATATATTTGATACCGTCAGC | -0.712 |
| TTATGGATAAACATATTGCTTC | -0.779 |
| TATTGCTTCAAACATGTAGTGA | -0.339 |
| TTGGGTTCTTACTAACAGCTAA | -0.417 |
| TAGAAGATAAAAACCTTGGTGG | 0.264 |
| AAAACTTGCATAATCCTCGTAC | 0.387 |
